Source: PubChem BioAssay (National Center for Advancing Translational Sciences (NCATS))
Hits are enriched below; roughly 8.1% of the tested compounds scored in any of these assays.
SW480 rerep – DNA re-replication induction in SW480 cells; SW480 DNA re-replication, Hoechst DNA content imaging, 48 h; Potency, µM (highest dose often 46.1 µM), inactives show at the top dose re-replication activation, hits mostly activators; actives 1.8% (n = 340,000); also: % of control where 0% means no effect; nearly all actives have a fitted effect of over 55% in size
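First, 250 cells per well were seeded. Next, compound or vehicle (23 nL) was pinned in, plates sat 48 hr at 37 C. Finally Hoechst was added for 40 min before fluorescence scanning.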
ELG1 repair inh – ELG1-dependent DNA repair inhibition | actives 2.3% (n = 330,000) | HEK293T ELG1-luciferase reporter, luminescence, 16 h; DNA damage induced by 5-fluorouridine | Potency, µM (titrated, usually from 46.1 µM), for inactives: top-dose activity change, negative = inhibition, hits mostly inhibitors | AID 504467; also: % is scaled to controls: 0 for no effect and ±100 for the full control effect; nearly all actives have a fitted effect of over 55% in size
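HEK293T cells expressing luciferase-tagged ELG1 (2,000/well) received 5-Fluorouridine plus compound or DMSO for 16 hr at 37 °C. Luciferase was read by ONE-Glo luminescence after 30 min at room temperature.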
KB-V1 MDR tox – KB-V1 MDR subline cytotoxicity; KB-V1 MDR cells viability, CellTiter-Glo, 72 h; Potency, µM (series often up to 46.1 µM), most hits filed as cytotoxic; actives 3.4% (n = 400,000); AID 1347076; also: % is scaled to controls: 0 for no effect and ±100 for the full control effect; nearly all actives have a fitted effect of over 60% in size
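qHTS viability screen in drug-selected KB-V1 MDR cells: 72 h compound treatment at 37 degrees C, ATP luminescence end point.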
MCF10A rerep – inducers of DNA re-replication in MCF 10A breast cells | MCF 10A DNA re-replication, Hoechst nuclear intensity, 48 h | Potency, µM (doses to about 46.1 µM), without a hit: top-dose activity, positive = re-replication, hits mostly activators | actives 2.9% (n = 350,000) | AID 624296; also: % of control where 0% means no effect; nearly all actives have a fitted effect of over 50% in size
KB-3-1 cytotox – kills parental KB-3-1 adenocarcinoma cells; Potency, µM (highest dose often 46.1 µM), hits mostly cytotoxic; KB-3-1 viability, CellTiter-Glo ATP luminescence, 72 h; actives 1.4% (n = 400,000); also: % is scaled to controls: 0 for no effect and ±100 for the full control effect; nearly all actives have a fitted effect of over 60% in size
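Screening of KB-3-1 cells (DMEM, 10% FBS, phenol-red free) ran from lowest to highest compound concentration; after 72 h at 37 °C viability was read luminescently and curves fitted.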
The depositor's hits bear a star; i = inactive; u = inconclusive; x = no result shown; ! = not active in a repeat; [ ] = dose if it differs, or a comment. Calls follow the shape of the dose curve; as a rule, active = well fitted curve in the direction sought with a large enough effect; inconclusive = small, poorly fitted or top-dose-only effect, or another doubt; inactive = no such curve, though single readings can be large; an effect the other way counts as inactive or inconclusive. Potency is read from the fitted curve at half-maximal effect.

SMILES	SW480 rerep	ELG1 repair inh	KB-V1 MDR tox	MCF10A rerep	KB-3-1 cytotox
Cc1n[nH]c(C)c1S(=O)(=O)N1CCCC(C(=O)N2CCN(c3ccc(Cl)cc3)CC2)C1 (stereo not given)	u	u	u	7%	i
O=C(Nc1cnccn1)Nc1cccc(Cl)c1Cl	4%	-11%	12µM*	u	u
COc1cccc(NC(=O)CN(C)C(=O)Cc2ccc3c(c2)OCCO3)c1	3%	10%	u	0%	i
COCCN=c1scc(-c2cc(OC)c(OC)c(OC)c2)n1/N=C/c1c(C)[nH]c2ccccc12	1%	7.3µM*	u	u	u
Cc1ccccc1CN1[C@@H]2c3ccccc3C[C@@H]2OCCS1(=O)=O	2%	-6%	i	10%	u
COc1cccc(-n2c(SCC(=O)Nc3sc4c(c3C(N)=O)CCC4)nc3ccccc3c2=O)c1	-3%	6.5µM*	u	16%	i
CCOC(=O)N1CCN(C(=O)Cn2nc(C)n3nc(-c4ccccc4)cc3c2=O)CC1	-9%	-21%	i	1%	i
Oc1ccc(Cl)cc1N=Cc1sc2ccccc2c1Cl	21µM*	u	i	143%	u
c1ccc2nc(N3CCOCC3)c(N3CCCC3)nc2c1	-1%	x	i	16%	i
c1ccc(Nc2nc(Nc3ccccc3)nc(-n3cccn3)n2)cc1	x	x	i	x	u
O=C(CSc1ccc2ccccc2n1)N/N=C/c1ccccc1O	u	16µM*	i	u	u
CN(c1cccc(NC(=O)c2ccc(Cl)c(S(=O)(=O)N3CCOCC3)c2)c1)S(C)(=O)=O	-4%	23µM*	x	13%	x
COc1cc(-c2noc(C)c2C#Cc2ccccn2)cc(OC)c1OC	3.7µM*	u	1.3µM*!	u	0.58µM*!
Cc1nc(Sc2ccc(Cl)cc2)c(C#N)c(C)c1[N+](=O)[O-]	u	u	u	18µM*	i
COc1ccc(Br)cc1C(=O)N/N=C/c1cccnc1	-5%	3%	i	-2%	i
O=C1CC(=C(c2ccccc2)c2ccccc2)C(=O)N1CCCCN1CCN(c2ccccc2)CC1	u	u	u	u	21µM*
O=C(CSc1ccc(-c2nc3ccccc3[nH]2)cn1)N1CCN(C(=O)c2ccco2)CC1	-17%	16µM*	i	-1%	i
Cc1ccc(-n2[nH]c(C)c(C=Nc3ccc4[nH]c(=O)[nH]c4c3)c2=O)cc1	u	-25%	u	u	21µM*
CCn1c2ccccc2c2nc3cc(OC)c(OC)cc3nc21	18µM*	u	2.1µM*	2.9µM*	u
Cc1ccc(NC(=O)C2=C(C(=O)O)CCCC2)cc1F	-2%	20%	i	-9%	i
CCOC(=O)C1(Cc2cccc(F)c2)CCN(Cc2nc(CC)[nH]c2C)CC1	5.8µM*	u	i	13µM*	i
Cc1cc(NC(=O)C(C)(C)Oc2ccc(Cl)cc2)cc(-c2nc3ncccc3o2)c1O	x	x	i	x	i
Cc1ccc(/C=C/C(=O)Nc2sc3c(c2C#N)CCCC3)o1	1.2µM*	u	i	u	i
Cc1cccc(Nc2nc(N)nc(CCl)n2)c1C	u	9.2µM*	u	u	u
S=c1[nH]nc(-c2ccc(Cl)cc2)n1/N=C/c1cccs1	9.2µM*	0%	i	-15%	i
Fc1ccc(N2CCN(Cc3cccn3-c3nnc(N4CCN(C5CCCCC5)CC4)s3)CC2)cc1	x	x	i	x	i
COc1ccc2c(CN(C)Cc3ccccc3)cc(=O)oc2c1	x	x	i	x	i
COc1ccc(NC(=O)CC23CC4CC(CC(Br)(C4)C2)C3)c(OC)c1	-3%	8%	i	2%	i
